The whole screen tested about 1,400 compounds, of which about 1,100 (79%) were called active. About 20% were inconclusive and are not listed. Calls follow the shape of the full dose curve. The set was probably picked from earlier hits. These entries were drawn from the full list.
Biological target: Atrial natriuretic peptide receptor 1 (Homo sapiens) (UniProt P16066)
Assay: Natriuretic polypeptide receptor (hNpr1) antagonism - Confirmation; also: nearly all actives have a fitted effect of over 70% in size
Conditions: HEK293 hNpr1 cGMP GloSensor luminescence, ANP-stimulated; series mostly up to 57.6 µM; activity change, negative = inhibition: at the top concentration
Method: In order to identify small molecular compounds that inhibit the hNpr1 receptor we developed a high-throughput assay to measure inhibition of the guanylate cyclase activity of the receptor. cGMP production was measured using a circular permutated Firefly luciferase (FLuc) enzyme functionally linked to the cGMP binding domain of human phosphodiesterase 5 (GloSensor technology pGS-40F, (Fan, F. et al. 2008). The cGMP-sensor was expressed in human embryonic kidney 293 (HEK-293) cells and FLuc activity was measured after stimulation with hNrp agonist peptide. hNrp agonists activates the receptor's associated guanylyl cyclase (GC) domain producing cGMP which then binds to the GloSensor resulting in FLuc activation, the enzymatic activity of which can be measured as bioluminescence with addition of luciferin substrate. A cytotoxicity counter-screen using the HEK-hNpr1-cGMP-sensor cells was also performed on the follow-up compounds. F. Fan, B. F. Binkowski, B. L. Butler, P. F. Stecha, M. K. Lewis, K. V. Wood, Novel genetically encoded biosensors using firefly luciferase. ACS Chem Biol 3, 346-351 (2008).
PROTOCOL TABLES (as described by Inglese J, Shamu CE and Guy RK. 2007) SEQUENCE No. (e.g., 1, 2, 3, etc.); PARAMETER (e.g., Cells, Incubation, Reagent, etc.); VALUE and DESCRIPTION. GLOSENSOR PROTOCOL 1. Cells. Seed 1500 HEK293 cGMP-sensor cells expressing hNpr1 per well in 4uL into Greiner 1536-well white/solid bottom high base, tissue culture-treated plates. 2. Incubation. Incubate plated cells at 37C in 5% CO2, 95% RH overnight. 3. Reagent. Add 1uL per well GloSensor reagent from Promega (2% final concentration) or CO2 independent media vehicle control to respective columns of Greiner 1536-well plates. 4. Incubation. Incubate plated cells at room temperature for 2 h, protect from light. 5. Compounds. Library compounds and A-71915 control added at 23 nL per well, transferred by Pin Tool. 6. Incubation. Incubate plated cells for 30 min. at room temperature, protect from light. 7. Detector. GloSensor baseline pre-read luminescence measured using CCD-based camera (Viewlux). 8. Compound. Add 1uL of hNppA peptide to 0.1 nM final concentration to stimulate hNpr1 or CO2 independent media as vehicle control. 9. Incubation. Incubate treated cells at room temperature for 20 min., protect from light. 10. Detector. GloSensor post-hNppA luminescence measured using CCD-based camera (Viewlux). NOTES (numbers refer to Sequence numbers above) 1. HEK293 cells expressing hNpr1 and GIP/pGS-40F grown to 85-95% confluence (48-72 h) in T175 culture flasks (CO2 independent media supplemented with 10% FBS, 1% Pen/Strep antibiotics and 1 ug/mL puromycin). Trypsinize and harvest cells from T175 culture flasks and filter through 40 um cell strainer. Cells counted with Invitrogen Countess (30,000,000 - 50,000,000 cells/flask). Cells diluted to a final concentration of 375 cells/uL in CO2 independent media and a Millipore multidrop used to dispense 1500 cells per well (4uL/well) into 13 1536-well Greiner White/Solid bottom, high base tissue-culture treated (TC) plates and one Aurora 1536-well Black/Clear bottom, low base, TC plate (for visual inspection of cell health throughout the duration of the assay). 2. Cells incubated overnight at ambient temperature, 24 h. at 37C in 95% RH incubator protected from light, covered with metal lid with gas-exchange holes. 3. Prepare GloSensor Reagent (Promega): Reconstitute GloSensor luciferase substrate by adding 8.2mL Hepes buffer to 250mg substrate, mix well, protect from light and stored at -80C. Prepare a fresh 12% GloSensor solution in CO2 independent supplemented plating media (see above). Mix well and store at ambient temperature, protected from light. 1uL 12% GloSensor Luciferase Reagent added (2% final concentration) to respective columns of 13 x 1536-well Greiner plate with BioRaptr, 1uL CO2 independent plating media added to respective columns as vehicle control with BioRaptr. 4. […]
Potency is read from the fitted curve at half-maximal effect.

Sequence of Atrial natriuretic peptide receptor 1 (Homo sapiens) (P16066 whole entry, looked up): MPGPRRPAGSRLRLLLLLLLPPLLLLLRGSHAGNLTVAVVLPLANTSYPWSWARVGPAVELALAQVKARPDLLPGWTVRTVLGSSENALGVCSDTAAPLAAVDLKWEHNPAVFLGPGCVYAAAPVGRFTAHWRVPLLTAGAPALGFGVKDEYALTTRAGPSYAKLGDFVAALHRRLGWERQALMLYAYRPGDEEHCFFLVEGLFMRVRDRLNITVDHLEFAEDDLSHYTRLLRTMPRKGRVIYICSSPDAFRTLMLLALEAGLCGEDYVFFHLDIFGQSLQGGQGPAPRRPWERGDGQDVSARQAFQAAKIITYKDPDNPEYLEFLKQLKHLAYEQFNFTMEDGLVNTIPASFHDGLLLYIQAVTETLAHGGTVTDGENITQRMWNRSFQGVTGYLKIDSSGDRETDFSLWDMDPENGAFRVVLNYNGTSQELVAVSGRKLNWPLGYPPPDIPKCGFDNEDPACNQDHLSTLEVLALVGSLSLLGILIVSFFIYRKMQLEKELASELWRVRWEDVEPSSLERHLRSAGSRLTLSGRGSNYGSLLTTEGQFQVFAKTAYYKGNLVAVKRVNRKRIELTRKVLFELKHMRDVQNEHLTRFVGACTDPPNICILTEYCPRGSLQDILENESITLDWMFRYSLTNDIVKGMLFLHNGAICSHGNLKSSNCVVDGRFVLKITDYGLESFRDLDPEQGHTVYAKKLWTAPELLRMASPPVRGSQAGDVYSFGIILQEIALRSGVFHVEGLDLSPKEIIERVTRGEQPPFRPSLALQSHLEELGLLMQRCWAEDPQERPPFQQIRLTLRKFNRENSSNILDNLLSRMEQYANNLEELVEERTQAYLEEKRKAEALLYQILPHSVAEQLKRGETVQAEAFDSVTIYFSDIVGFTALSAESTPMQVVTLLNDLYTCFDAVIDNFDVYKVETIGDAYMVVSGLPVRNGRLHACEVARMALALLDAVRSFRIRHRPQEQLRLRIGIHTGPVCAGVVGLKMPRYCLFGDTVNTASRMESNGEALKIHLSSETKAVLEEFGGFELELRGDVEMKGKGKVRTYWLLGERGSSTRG

Which Potency does the source give for `Cc1cc(CNC(=O)c2ccc(-c3ccccc3Cl)o2)n(C)n1` here?
Its Potency is 24.3 µM (active).

Which Potency does the source give for `O=C(c1ccc(Cl)cc1)N1CCCC(n2cc(-c3nc(-c4ccccc4)no3)nn2)C1` (stereo not drawn) here?
Its Potency is 19.3 µM (active).

For `O=C(c1cc(F)ccc1Cl)N1CCN(c2cc(-c3ccc(F)cc3)[nH]n2)CC1`, which Potency is on record?
The Potency was 27.3 µM (active).

Which Potency does the source give for `Cc1cccc(CN2CCc3nc(C(=O)Nc4ccc(Cl)cc4)oc3CC2)c1` here?
Its Potency is 9.94 µM (active).

`Cc1nc(-c2ccncc2)ncc1C(C)Nc1ncnc(C)c1C` (stereo not drawn) was tested. Which Potency did it give?
The Potency was 21.7 µM (active).

For `COc1ccc(OCC2(C)COc3ccc(C(=O)Nc4cccnc4)cc3N2)cc1` (stereo not drawn), which Potency is on record?
Its Potency is 35.3 µM (active).

With `COc1ccc(CC(=O)N2CCC(Cc3nc(-c4ccccc4)no3)CC2)cc1OC` as the compound, how does the Potency read?
The Potency was 12.2 µM (active).

`Cc1noc(C)c1-c1cnc2[nH]cc(CC(=O)N3CCOCC3)c2c1` was tested. Which Potency did it give?
The Potency was 31.4 µM (active).

`O=C(c1ccccc1)N1CCC(C(=O)N2CCC(Cc3nc(-c4ccc(F)cc4)no3)CC2)CC1` was tested. Which Potency did it give?
Its Potency is 17.2 µM (active).

Which Potency does the source give for `O=C(c1ccccn1)N1CC(Oc2ccc(-c3noc(C4CC4)n3)cc2)C1` here?
Its Potency is 17.2 µM (active).

How did the Potency turn out when `COc1ccc(-c2noc(CC3CCN(C(=O)Cc4ccc(OC)c(OC)c4)CC3)n2)cc1` was run?
Its Potency is 3.43 µM (active).

Which Potency does the source give for `Cc1ccc2nc(C3CCCN(Cc4ccc(C#N)cc4)C3)[nH]c(=O)c2c1` (stereo not drawn) here?
The Potency was 24.3 µM (active).

How did the Potency turn out when `Cc1cccc(C(=O)N2CCC(Oc3ccc(-c4noc(C(C)C)n4)cc3)C2)c1` (stereo not drawn) was run?
Its Potency is 27.3 µM (active).

With `COc1ccc(-c2noc(CC3CCN(C(=O)CC4CCCCC4)CC3)n2)cc1` as the compound, how does the Potency read?
The Potency was 10.9 µM (active).

`Cc1c[nH]c(CN2CCCC(CCc3ccc(F)cc3F)C2)c(C)c1=O` (stereo not drawn) was tested. Which Potency did it give?
Its Potency is 3.43 µM (active).

For `O=C(c1ccc(F)cc1F)N1CCN(c2cc(-c3ccc(Cl)cc3)[nH]n2)CC1`, which Potency is on record?
Its Potency is 17.2 µM (active).

How did the Potency turn out when `OC1(Cc2cc(-c3ccccc3)no2)CCN(c2ncncn2)CC1` was run?
Its Potency is 7.69 µM (active).

For `COc1ccc(CCNC(=O)c2noc(-c3ccc(C)cc3)n2)cc1OC`, which Potency is on record?
The Potency was 24.3 µM (active).

How did the Potency turn out when `N#Cc1cccc(CN2CCC(C3=NC(O)c4cc(F)ccc4N3)CC2)c1` (stereo not drawn) was run?
Its Potency is 15.3 µM (active).

`C1CCC(COCCc2noc(C3CNC3)n2)C1` was tested. Which Potency did it give?
The Potency was 21.7 µM (active).

For `COc1ccc(C2Cn3nnc(C(=O)N4CCN(C(=O)c5cccc(Cl)c5)CC4)c3CO2)cc1` (stereo not drawn), which Potency is on record?
The Potency was 13.7 µM (active).

`Cc1ccc2c(c1)nc1n2[C@@H](CNS(=O)(=O)c2ccccc2)COC1` was tested. Which Potency did it give?
The Potency was 35.3 µM (active).

With `CCc1ccc(C(=O)N2CCN(c3cc(-c4ccc(F)cc4)[nH]n3)CC2)cc1` as the compound, how does the Potency read?
Its Potency is 24.3 µM (active).

`CC(C)c1nncn1C1CCN(S(=O)(=O)c2cccc(Br)c2)CC1` was tested. Which Potency did it give?
The Potency was 19.3 µM (active).

How did the Potency turn out when `O=[S+]1([O-])NCC2(CCCN(Cc3ccc(C(F)(F)F)cc3)C2)Oc2ncccc21` (stereo not drawn) was run?
The Potency was 24.3 µM (active).

How did the Potency turn out when `CC(C)c1noc(-c2cn(C3CCN(C(=O)c4ccc(N(C)C)cc4)C3)nn2)n1` (stereo not drawn) was run?
Its Potency is 15.3 µM (active).

With `CC1=NS(=O)(=O)N(C)C=C1C(=O)OCc1nc(-c2ccc(C)cc2)no1` as the compound, how does the Potency read?
Its Potency is 10.9 µM (active).

Which Potency does the source give for `O=C(c1ccc2cc[nH]c2c1)N1CCC2(CC1)N=C(c1ccc(Cl)cc1)NO2` here?
The Potency was 19.3 µM (active).

For `O=C(c1ccccc1)N1CCNc2cnc(Nc3cccc(C(F)(F)F)c3)nc2C1`, which Potency is on record?
Its Potency is 31.4 µM (active).

Which Potency does the source give for `O=C(NCc1nnc2cc(-c3nc(C4CC4)no3)ccn12)c1ccc(F)cc1Cl` here?
Its Potency is 17.2 µM (active).

Which Potency does the source give for `CC(C)c1cc(C(=O)N2CCC(n3cc(-c4ccccn4)nn3)CC2)n(C)n1` here?
The Potency was 13.7 µM (active).

`O=C1c2cnc(-c3ccc(Cl)cc3)nc2OCCN1Cc1ccccc1` was tested. Which Potency did it give?
Its Potency is 35.3 µM (active).

Which Potency does the source give for `COc1ccc(-c2noc(CC3CCN(C(=O)Cc4ccc(C)cc4)CC3)n2)cc1` here?
Its Potency is 27.3 µM (active).

Which Potency does the source give for `CN1CCN(C(=O)C(C)(C)Oc2nn(Cc3cccc(Cl)c3)c3ccccc23)CC1` here?
Its Potency is 28 µM (active).

For `CN(Cc1csc(-c2ccccc2)n1)c1cc(C2CC(O)C2)nc(N)n1` (stereo not drawn), which Potency is on record?
Its Potency is 2.43 µM (active).

`O=C1NCN(Cc2ccc(Cl)cc2)C12CCN(Cc1ccccc1)CC2` was tested. Which Potency did it give?
The Potency was 15.3 µM (active).

Which “activity change, negative = inhibition” value does the source give for `COc1cccc(C2C(C(=O)Nc3ccccc3)=C(C)N=C3SC=C(CC(=O)NCC(C)C)N32)c1` (stereo not drawn) here?
Its value is -27.5% (inactive).

For `O=C(Cc1c[nH]c2ncc(-c3ccccc3F)cc12)N1CCOCC1`, which Potency is on record?
Its Potency is 31.4 µM (active).

`Cc1noc(C)c1-c1cc(-c2ccccc2Oc2ccccc2)cn2cncc12` was tested. Which Potency did it give?
The Potency was 19.8 µM (active).

For `Cc1ccc(C(=O)N2CCN(c3cc(-c4ccc(Cl)cc4)[nH]n3)CC2)c(C)c1`, which Potency is on record?
The Potency was 6.11 µM (active).

For `COc1cccc(CNC(=O)Cn2c(N(C)Cc3ccccc3)nc(C)cc2=O)c1OC`, which Potency is on record?
Its Potency is 24.3 µM (active).

`COc1cccc(-c2noc(CC3CCN(C(=O)c4ccc(F)cc4)CC3)n2)c1` was tested. Which Potency did it give?
The Potency was 6.11 µM (active).

Which Potency does the source give for `O=C(NCC1CC1)c1nc2c(o1)CCN(Cc1cccc(F)c1F)CC2` here?
The Potency was 28 µM (active).

`Cc1cc(N2CCCC(Cn3cc(Cc4ccccc4)nn3)C2)nc(N)n1` (stereo not drawn) was tested. Which Potency did it give?
The Potency was 6.11 µM (active).

`COc1cccc(NC(=O)Cn2c(N(C)Cc3ccccc3)nc(C)cc2=O)c1` was tested. Which Potency did it give?
The Potency was 10.9 µM (active).

For `COc1ccccc1Nc1cnc2ccc(N(C)Cc3cccnc3)nn12`, which Potency is on record?
Its Potency is 31.4 µM (active).

For `COc1ccc(-c2noc(CC3CCN(C(=O)Cc4ccccc4)CC3)n2)cc1`, which Potency is on record?
Its Potency is 24.3 µM (active).

With `CCN(CCCNC(=O)c1nnn2cc(-c3ccccc3)[nH]c(=O)c12)c1ccccc1` as the compound, how does the “activity change, negative = inhibition” value read?
Its value is -27.6% (inactive).

`COc1ccc(CN2C(=O)CO[C@H]3CN(Cc4ccc5c(c4)OCO5)C[C@H]32)cc1` was tested. Which Potency did it give?
Its Potency is 31.4 µM (active).

`CC1(C(=O)NCc2ccc3c(c2)OCO3)CCc2cnc(NCc3ccccc3)nc21` (stereo not drawn) was tested. Which Potency did it give?
Its Potency is 35.3 µM (active).

Which Potency does the source give for `Cc1nn2c(c1-c1ccccc1-c1ccccc1)N(CC1CC1)CCC2` here?
Its Potency is 2.8 µM (active).

How did the Potency turn out when `Cc1ccc(OCc2nc(C3CCN(C(=O)CCc4nc5ccc(Cl)cc5[nH]4)CC3)no2)cc1` was run?
The Potency was 24.3 µM (active).

How did the Potency turn out when `COc1ccc(S(=O)(=O)N2CCc3c(C(=O)NCCc4ccccn4)cccc32)cc1` was run?
Its Potency is 24.3 µM (active).

How did the Potency turn out when `COc1ccc(C2Cn3nnc(C(=O)N4CCN(C(=O)c5ccc(C)cc5C)CC4)c3CO2)cc1` (stereo not drawn) was run?
The Potency was 24.3 µM (active).

For `COC(=O)c1cccc(NC(=O)CCNc2c(C)nc3cnccn23)c1`, which Potency is on record?
Its Potency is 21.7 µM (active).

Which Potency does the source give for `O=c1[nH]c(C2CCCN(Cc3ccccn3)C2)nn1-c1ccc(Cl)cc1` (stereo not drawn) here?
Its Potency is 6.85 µM (active).

For `O=C(c1ccc(F)cc1Cl)N1CCC(n2cc(-c3nc(-c4ccccc4)no3)nn2)C1` (stereo not drawn), which Potency is on record?
The Potency was 4.32 µM (active).

`CC(C)(C)c1csc(NC(=O)c2ccc3c(c2)OCCN(C2CCC2)C3)n1` was tested. Which Potency did it give?
The Potency was 35.3 µM (active).

Source: PubChem BioAssay AID1347044 (National Center for Advancing Translational Sciences (NCATS), 2019)
